Source: PubChem BioAssay AID1159580 (chemical genetic matrix, 2015)
Values joined by “and” are separate entries in the source; they are usually repeats but may differ in a detail not shown here. Equal values may be shown once. Screen size: about 5,500 compounds; about 2,000 (36%) were called active. Inconclusive results (about 18%) are left out. Rule as the data show it: active = normalized growth mostly below about 0.91 (no sharp cut-off); inconclusive = no clear call, values can overlap the other calls; inactive = mostly above about 0.92. The list shows a part of the results.

Assay: chemical genetic growth profiling, strain panel (AID 1159580);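 also: tested at 20 µM; growth read once vehicle control cultures reached saturation at 30 °C; 1 = growth at the plate median or of vehicle wells; lower values mean less growth of the strain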
Details: growth OD

Measured: normalized growth

NC(N)=NC(N)=Nc1ccccc1
inactive: S. cerevisiae deletion strains, locus YJR066W, strain TOR1, stronger effect = lower value 0.931 | S. cerevisiae deletion strains, locus YKL009W, strain mrt4, stronger effect = lower value 0.998 | S. cerevisiae deletion strains, locus YKL068W, stronger effect = lower value 0.996 | S. cerevisiae deletion strains, locus YKL085W, strain MDH1 (second series), stronger effect = lower value 1 | S. cerevisiae deletion strains, locus YKL085W, strain MDH1, stronger effect = lower value 1 | S. cerevisiae deletion strains, locus YKL160W, strain elf1, stronger effect = lower value 0.991 | S. cerevisiae deletion strains, locus YKL190W, strain CNB1, stronger effect = lower value 1 | S. cerevisiae deletion strains, locus YKR001C, strain vps1, stronger effect = lower value 0.994 | S. cerevisiae deletion strains, locus YKR026C, strain gcn3, stronger effect = lower value 1 | S. cerevisiae deletion strains, locus YKR091W, strain srl3, stronger effect = lower value 0.994 | S. cerevisiae deletion strains, locus YLL001W, strain dnm1, stronger effect = lower value 0.982 | S. cerevisiae deletion strains, locus YLL026W, stronger effect = lower value 1 | S. cerevisiae deletion strains, locus YLL041C, strain sdh2, stronger effect = lower value 1 | S. cerevisiae deletion strains, locus YLR027C, strain aat2, stronger effect = lower value 1 | S. cerevisiae deletion strains, locus YLR039C, strain RIC1, stronger effect = lower value 1.05 | S. cerevisiae deletion strains, locus YLR058C, strain SHM2, stronger effect = lower value 1.02 | S. cerevisiae deletion strains, locus YLR102C, strain apc9, stronger effect = lower value 0.994 | S. cerevisiae deletion strains, locus YLR113W, strain HOG1, stronger effect = lower value 0.988 | S. cerevisiae deletion strains, locus YLR221C, strain rsa3, stronger effect = lower value 1 | S. cerevisiae deletion strains, locus YLR258W, strain gsy2, stronger effect = lower value 0.988 | S. cerevisiae deletion strains, locus YLR262C, strain YPT6 (second series), stronger effect = lower value 0.985 | S. cerevisiae deletion strains, locus YLR262C, strain YPT6, stronger effect = lower value 1.05 | S. cerevisiae deletion strains, locus YLR268W, strain sec22, stronger effect = lower value 0.997 | S. cerevisiae deletion strains, locus YLR320W, strain mms22, stronger effect = lower value 0.993 | S. cerevisiae deletion strains, locus YLR330W, strain CHS5, stronger effect = lower value 1.01 | S. cerevisiae deletion strains, locus YLR342W, strain FKS1 (second series), stronger effect = lower value 1.02 | S. cerevisiae deletion strains, locus YLR342W, strain FKS1, stronger effect = lower value 1 | S. cerevisiae deletion strains, locus YLR357W, strain rsc2, stronger effect = lower value 0.998 | S. cerevisiae deletion strains, locus YLR370C, strain arc18, stronger effect = lower value 1.01 | S. cerevisiae deletion strains, locus YLR371W, strain rom2, stronger effect = lower value 0.986 | S. cerevisiae deletion strains, locus YLR384C, strain iki3, stronger effect = lower value 0.999 | S. cerevisiae deletion strains, locus YLR418C, strain cdc73, stronger effect = lower value 0.951 | S. cerevisiae deletion strains, locus YML016C, strain PPZ1, stronger effect = lower value 1.02 | S. cerevisiae deletion strains, locus YML032C, strain rad52, stronger effect = lower value 0.991 | S. cerevisiae deletion strains, locus YML120C, strain ndi1, stronger effect = lower value 0.995 | S. cerevisiae deletion strains, locus YML124C, strain tub3, stronger effect = lower value 0.991 | S. cerevisiae deletion strains, locus YMR058W, strain fet3, stronger effect = lower value 1 | S. cerevisiae deletion strains, locus YMR078C, strain ctf18, stronger effect = lower value 0.998 | S. cerevisiae deletion strains, locus YMR125W, strain sto1, stronger effect = lower value 0.982 | S. cerevisiae deletion strains, locus YMR129W, stronger effect = lower value 0.996 | S. cerevisiae deletion strains, locus YMR205C, strain PFK2, stronger effect = lower value 1.01 | S. cerevisiae deletion strains, locus YMR223W, strain ubp8, stronger effect = lower value 0.99 | S. cerevisiae deletion strains, locus YMR231W, strain pep5, stronger effect = lower value 0.994 | S. cerevisiae deletion strains, locus YMR263W, strain SAP30, stronger effect = lower value 0.993 | S. cerevisiae deletion strains, locus YMR307W, strain GAS1, stronger effect = lower value 1.04 and 0.978 | S. cerevisiae deletion strains, locus YNL067W, strain RPL9B, stronger effect = lower value 1.03 | S. cerevisiae deletion strains, locus YNL071W, strain lat1, stronger effect = lower value 1.01 | S. cerevisiae deletion strains, locus YNL128W, strain TEP1, stronger effect = lower value 1.01 and 1.02 | S. cerevisiae deletion strains, locus YNL175C, strain NOP13, stronger effect = lower value 1.02 | S. cerevisiae deletion strains, locus YNL183C, strain NPR1, stronger effect = lower value 0.923 | S. cerevisiae deletion strains, locus YNL197C, strain WHI3, stronger effect = lower value 1.02 | S. cerevisiae deletion strains, locus YNL209W, strain ssb2, stronger effect = lower value 1 | S. cerevisiae deletion strains, locus YNL224C, strain SQS1, stronger effect = lower value 0.998 | S. cerevisiae deletion strains, locus YNL233W, strain BNI4, stronger effect = lower value 1.02 | S. cerevisiae deletion strains, locus YNL248C, strain rpa49, stronger effect = lower value 0.998 | S. cerevisiae deletion strains, locus YNL250W, strain rad50, stronger effect = lower value 0.992 | S. cerevisiae deletion strains, locus YNL271C, strain bni1, stronger effect = lower value 0.994 | S. cerevisiae deletion strains, locus YNL298W, strain CLA4, stronger effect = lower value 0.993 | S. cerevisiae deletion strains, locus YNL307C, strain MCK1, stronger effect = lower value 1 | S. cerevisiae deletion strains, locus YNL322C, strain KRE1 (second series), stronger effect = lower value 1 | S. cerevisiae deletion strains, locus YNL322C, strain KRE1, stronger effect = lower value 1 | S. cerevisiae deletion strains, locus YNR049C, strain mso1, stronger effect = lower value 1.01 | S. cerevisiae deletion strains, locus YNR052C, strain pop2, stronger effect = lower value 0.991 | S. cerevisiae deletion strains, locus YOL006C, strain TOP1, stronger effect = lower value 1.03 | S. cerevisiae deletion strains, locus YOL012C, strain htz1 1.06 | S. cerevisiae deletion strains, locus YOL147C, strain pex11, stronger effect = lower value 0.991 | S. cerevisiae deletion strains, locus YOR001W, strain rrp6, stronger effect = lower value 0.989 | S. cerevisiae deletion strains, locus YOR061W, strain CKA2, stronger effect = lower value 1.01 | S. cerevisiae deletion strains, locus YOR069W, strain VPS5, stronger effect = lower value 1.01 | S. cerevisiae deletion strains, locus YOR070C, strain gyp1, stronger effect = lower value 1 | S. cerevisiae deletion strains, locus YOR080W, strain dia2, stronger effect = lower value 0.98 | S. cerevisiae deletion strains, locus YOR083W, strain WHI5 (second series), stronger effect = lower value 1.02 | S. cerevisiae deletion strains, locus YOR083W, strain WHI5, stronger effect = lower value 0.996 | S. cerevisiae deletion strains, locus YOR106W, strain vam3, stronger effect = lower value 1 | S. cerevisiae deletion strains, locus YOR136W, strain idh2, stronger effect = lower value 0.995 | S. cerevisiae deletion strains, locus YOR144C, strain elg1, stronger effect = lower value 0.994 | S. cerevisiae deletion strains, locus YOR184W, strain ser1, stronger effect = lower value 0.977 | S. cerevisiae deletion strains, locus YOR231W, strain MKK1, stronger effect = lower value 1.01 | S. cerevisiae deletion strains, locus YOR265W, strain rbl2, stronger effect = lower value 1.01 | S. cerevisiae deletion strains, locus YOR270C, strain vph1, stronger effect = lower value 1.06 | S. cerevisiae deletion strains, locus YOR290C, strain snf2, stronger effect = lower value 0.987 | S. cerevisiae deletion strains, locus YOR316C, strain cot1, stronger effect = lower value 0.996 | S. cerevisiae deletion strains, locus YPL051W, strain arl3, stronger effect = lower value 0.996 | S. cerevisiae deletion strains, locus YPL055C, strain LGE1, stronger effect = lower value 0.993 | S. cerevisiae deletion strains, locus YPL078C, strain atp4, stronger effect = lower value 1 | S. cerevisiae deletion strains, locus YPL106C, strain sse1, stronger effect = lower value 0.955 | S. cerevisiae deletion strains, locus YPL240C, strain hsp82, stronger effect = lower value 0.986 | S. cerevisiae deletion strains, locus YPL241C, strain CIN2, stronger effect = lower value 1.01 | S. cerevisiae deletion strains, locus YPL256C, strain CLN2, stronger effect = lower value 0.996 | S. cerevisiae deletion strains, locus YPR119W, strain clb2, stronger effect = lower value 0.991 | S. cerevisiae deletion strains, locus YPR141C, strain kar3, stronger effect = lower value 0.98 | S. cerevisiae deletion strains, locus YPR163C, strain tif3, stronger effect = lower value 0.999 | S. cerevisiae deletion strains, locus YPR167C, strain met16, stronger effect = lower value 0.996 | S. cerevisiae deletion strains, strain wtn01, stronger effect = lower value 1 | S. cerevisiae strains, strain wild type, stronger effect = lower value 1.01
